# Laboratory results reported in the supplement of paper PMC8728848.
# Only a selection was taken, and the strongest signals are over-represented in it overall.
# Columns and labels:
# Test in all cases: glycan array binding signal (z-score within array); higher = stronger binding
# [1] = tested on: Fuc(a1-2)[GalNAc(a1-3)]Gal(b1-4)GlcNAc; conditions: glycan notation: IUPAC condensed, linker removed
# Procedure, shortened: (§1)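 The Consortium for Functional Glycomics database supplied 3228 glycan arrays, of which those lacking an available protein sequence were dropped. The binding signal, a within-array Z-score, was averaged across arrays of the same protein sequence and across linkers. Negative scores can be read as non-binding.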
# [2] = tested on: Fuc(a1-3)[Gal(b1-4)]GlcNAc(b1-2)Man; conditions: glycan notation: IUPAC condensed, linker removed; mutation: R125K
# Procedure, shortened: as §1
# [3] = tested on: Fuc(a1-2)[GalNAc(a1-3)]Gal(b1-4)Glc; conditions: glycan notation: IUPAC condensed, linker removed
# Procedure, shortened: as §1
# [4] = tested on: Fuc(a1-2)[GalNAc(a1-3)]Gal(b1-4)[Fuc(a1-3)]GlcNAc(b1-3)GalNAc; conditions: glycan notation: IUPAC condensed, linker removed
# Procedure, shortened: as §1
# [5] = tested on: Fuc(a1-2)[GalNAc(a1-3)]Gal(b1-4)[Fuc(a1-3)]GlcNAc; conditions: glycan notation: IUPAC condensed, linker removed
# Procedure, shortened: as §1
# [6] = tested on: Fuc(a1-3)[Gal(b1-4)]GlcNAc(b1-2)Man(a1-6)[Gal(b1-4)GlcNAc(b1-2)Man(a1-3)]Man(b1-4)GlcNAc(b1-4)GlcNAc; conditions: glycan notation: IUPAC condensed, linker removed
# Procedure, shortened: as §1
# [7] = tested on: Fuc(a1-2)[GalNAc(b1-3)]Gal; conditions: glycan notation: IUPAC condensed, linker removed
# Procedure, shortened: as §1
# [8] = tested on: Fuc(a1-2)[GalNAc(a1-3)]Gal; conditions: glycan notation: IUPAC condensed, linker removed
# Procedure, shortened: as §1
# [9] = tested on: Fuc(a1-2)[GalNAc(a1-4)]Gal(b1-4)GlcNAc; conditions: glycan notation: IUPAC condensed, linker removed
# Procedure, shortened: as §1
# [10] = tested on: Fuc(a1-3)[Gal(b1-4)]Glc6S; conditions: glycan notation: IUPAC condensed, linker removed
# Procedure, shortened: as §1
# Chain of PILRb (Mus musculus), Q2YSF2 (Q2YSF2 entry or part of it): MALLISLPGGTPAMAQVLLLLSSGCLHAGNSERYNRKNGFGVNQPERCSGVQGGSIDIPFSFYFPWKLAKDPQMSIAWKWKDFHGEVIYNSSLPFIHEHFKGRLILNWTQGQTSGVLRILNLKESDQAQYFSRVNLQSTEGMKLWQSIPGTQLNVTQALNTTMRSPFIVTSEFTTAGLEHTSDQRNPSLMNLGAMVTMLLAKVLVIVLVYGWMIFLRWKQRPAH
# Chain of CHI3L1 (Homo sapiens), P36222 (P36222 whole entry): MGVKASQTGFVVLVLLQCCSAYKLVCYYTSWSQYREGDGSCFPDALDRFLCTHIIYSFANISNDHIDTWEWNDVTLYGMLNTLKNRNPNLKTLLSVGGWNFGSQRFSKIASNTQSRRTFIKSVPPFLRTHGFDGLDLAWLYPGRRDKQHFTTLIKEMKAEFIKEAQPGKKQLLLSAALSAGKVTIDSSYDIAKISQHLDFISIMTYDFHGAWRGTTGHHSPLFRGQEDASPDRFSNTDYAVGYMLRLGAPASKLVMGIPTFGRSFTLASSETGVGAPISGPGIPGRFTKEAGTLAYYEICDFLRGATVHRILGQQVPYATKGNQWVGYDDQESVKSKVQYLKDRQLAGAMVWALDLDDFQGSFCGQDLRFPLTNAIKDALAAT
# Chain of Aggrecan (Rattus norvegicus), NP_071526 (chain, as listed by the source): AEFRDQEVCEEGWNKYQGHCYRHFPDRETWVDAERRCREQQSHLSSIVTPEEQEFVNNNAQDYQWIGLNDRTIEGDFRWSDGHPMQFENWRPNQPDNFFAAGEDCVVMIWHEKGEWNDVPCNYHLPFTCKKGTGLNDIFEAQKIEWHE
# Chain of 6RG (Lolium perenne) (chain, as listed by the source): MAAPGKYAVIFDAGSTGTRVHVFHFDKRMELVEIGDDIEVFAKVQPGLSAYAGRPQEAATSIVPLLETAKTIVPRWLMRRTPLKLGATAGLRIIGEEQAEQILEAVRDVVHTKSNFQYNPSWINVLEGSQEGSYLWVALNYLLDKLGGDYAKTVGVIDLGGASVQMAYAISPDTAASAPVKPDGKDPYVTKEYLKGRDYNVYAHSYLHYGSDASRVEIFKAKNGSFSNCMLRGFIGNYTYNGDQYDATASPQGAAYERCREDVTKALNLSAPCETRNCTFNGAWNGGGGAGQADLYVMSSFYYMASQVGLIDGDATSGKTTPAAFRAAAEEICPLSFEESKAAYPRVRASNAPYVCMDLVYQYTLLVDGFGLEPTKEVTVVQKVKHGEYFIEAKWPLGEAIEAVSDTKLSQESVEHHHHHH
# Chain of wLAT-1A (Homo sapiens), Q01650 (Q01650 whole entry): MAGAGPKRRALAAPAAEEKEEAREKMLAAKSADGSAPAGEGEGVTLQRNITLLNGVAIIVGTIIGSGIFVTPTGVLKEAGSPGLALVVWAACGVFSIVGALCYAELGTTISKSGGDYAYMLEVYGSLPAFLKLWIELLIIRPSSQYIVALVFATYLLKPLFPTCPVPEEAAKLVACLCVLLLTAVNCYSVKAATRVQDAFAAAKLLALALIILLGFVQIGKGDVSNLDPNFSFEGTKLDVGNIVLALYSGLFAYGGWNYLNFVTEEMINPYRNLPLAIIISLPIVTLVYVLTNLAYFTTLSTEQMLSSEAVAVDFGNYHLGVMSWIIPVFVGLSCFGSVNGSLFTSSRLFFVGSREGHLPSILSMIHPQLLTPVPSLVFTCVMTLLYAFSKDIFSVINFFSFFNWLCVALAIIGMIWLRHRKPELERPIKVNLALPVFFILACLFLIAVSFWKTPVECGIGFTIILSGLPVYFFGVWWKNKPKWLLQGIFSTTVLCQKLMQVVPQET
# Chain of Neurocan (Homo sapiens), O14594 (O14594 other isoform, or with tags, fused parts or gaps): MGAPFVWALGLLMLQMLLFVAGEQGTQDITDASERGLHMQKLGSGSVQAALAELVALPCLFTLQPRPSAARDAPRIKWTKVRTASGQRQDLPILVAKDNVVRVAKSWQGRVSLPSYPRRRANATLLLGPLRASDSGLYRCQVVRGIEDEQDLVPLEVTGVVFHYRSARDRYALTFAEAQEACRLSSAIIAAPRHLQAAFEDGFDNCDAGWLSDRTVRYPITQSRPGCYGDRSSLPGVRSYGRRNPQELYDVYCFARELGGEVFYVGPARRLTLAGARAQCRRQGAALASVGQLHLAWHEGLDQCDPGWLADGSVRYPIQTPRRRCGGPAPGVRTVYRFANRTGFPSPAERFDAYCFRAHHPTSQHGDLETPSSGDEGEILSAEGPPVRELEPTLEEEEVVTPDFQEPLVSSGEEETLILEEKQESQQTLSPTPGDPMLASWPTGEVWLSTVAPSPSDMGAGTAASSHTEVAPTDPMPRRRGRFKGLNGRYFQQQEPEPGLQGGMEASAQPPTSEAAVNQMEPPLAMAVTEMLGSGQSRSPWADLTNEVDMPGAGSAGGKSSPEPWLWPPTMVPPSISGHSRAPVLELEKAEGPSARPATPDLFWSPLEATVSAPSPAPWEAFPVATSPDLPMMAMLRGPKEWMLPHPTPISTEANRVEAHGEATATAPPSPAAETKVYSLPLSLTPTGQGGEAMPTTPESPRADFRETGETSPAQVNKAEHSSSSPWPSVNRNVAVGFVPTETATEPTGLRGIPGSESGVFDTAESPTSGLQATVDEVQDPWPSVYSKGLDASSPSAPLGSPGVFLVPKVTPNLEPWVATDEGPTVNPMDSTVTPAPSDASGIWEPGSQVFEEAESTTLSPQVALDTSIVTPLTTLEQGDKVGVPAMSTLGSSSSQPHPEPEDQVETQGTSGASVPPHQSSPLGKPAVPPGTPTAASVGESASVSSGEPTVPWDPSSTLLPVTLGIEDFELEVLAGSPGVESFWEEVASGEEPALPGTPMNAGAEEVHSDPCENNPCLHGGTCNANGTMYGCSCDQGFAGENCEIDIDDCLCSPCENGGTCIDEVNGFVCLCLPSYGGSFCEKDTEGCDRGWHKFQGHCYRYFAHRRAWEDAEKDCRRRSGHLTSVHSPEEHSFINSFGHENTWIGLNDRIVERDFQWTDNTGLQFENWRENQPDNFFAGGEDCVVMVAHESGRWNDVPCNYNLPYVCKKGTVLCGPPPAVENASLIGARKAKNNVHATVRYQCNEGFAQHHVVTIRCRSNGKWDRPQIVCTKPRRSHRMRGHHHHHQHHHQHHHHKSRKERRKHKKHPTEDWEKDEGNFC
# Chain of 6RG (Lolium perenne), B9U140 (B9U140 entry or part of it): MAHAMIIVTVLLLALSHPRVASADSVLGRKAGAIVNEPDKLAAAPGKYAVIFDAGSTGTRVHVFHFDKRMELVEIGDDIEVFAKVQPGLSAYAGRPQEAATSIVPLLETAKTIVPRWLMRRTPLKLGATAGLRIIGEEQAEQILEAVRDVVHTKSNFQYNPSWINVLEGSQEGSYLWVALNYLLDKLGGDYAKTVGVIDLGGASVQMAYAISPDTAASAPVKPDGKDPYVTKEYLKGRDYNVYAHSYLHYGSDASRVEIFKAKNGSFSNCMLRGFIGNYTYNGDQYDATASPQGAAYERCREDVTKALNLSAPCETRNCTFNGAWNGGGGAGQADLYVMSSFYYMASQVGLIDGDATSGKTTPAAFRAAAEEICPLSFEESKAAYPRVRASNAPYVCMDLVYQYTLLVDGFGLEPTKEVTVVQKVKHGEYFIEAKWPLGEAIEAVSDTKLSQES
# Chain of Avaren (Actinomycete K97) (chain, as listed by the source): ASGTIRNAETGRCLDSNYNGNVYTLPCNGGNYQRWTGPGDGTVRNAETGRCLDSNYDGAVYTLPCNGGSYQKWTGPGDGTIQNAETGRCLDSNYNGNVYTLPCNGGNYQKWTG
substance,measurement,setting,value
"6RG (Lolium perenne), B9U140",glycan array binding signal (z-score),[1],-0.075
"Siglec-8 (Homo sapiens), Q9NYZ4",glycan array binding signal (z-score),[1]; mutation: R125K,-0.376
same,glycan array binding signal (z-score),[2],-0.3
"wLAT-1A (Homo sapiens), Q01650",glycan array binding signal (z-score),[3],0.692
"PILRb (Mus musculus), Q2YSF2",glycan array binding signal (z-score),[4],11.4
same,glycan array binding signal (z-score),[5],2.67
same,glycan array binding signal (z-score),[6],-0.477
"Aggrecan (Rattus norvegicus), NP_071526",glycan array binding signal (z-score),[5],0.401
same,glycan array binding signal (z-score),[7],17.3
MpAFP RI GFP (Marinomonas primoryensis),glycan array binding signal (z-score),[8],-0.389
"Neurocan (Homo sapiens), O14594",glycan array binding signal (z-score),[8],-0.021
Avaren (Actinomycete K97),glycan array binding signal (z-score),[9],-0.123
6RG (Lolium perenne),glycan array binding signal (z-score),[9],-0.148
same,glycan array binding signal (z-score),[6],-0.247
"CHI3L1 (Homo sapiens), P36222",glycan array binding signal (z-score),[7],0.059
same,glycan array binding signal (z-score),[10],-0.082
